Screening results as filed in PubChem BioAssay.
Shown are actives, neighbours in structure and some others; about 2.6% of the full set was active somewhere.
p53 reactivator = mutant p53 re-activation in reporter cells; H1299 p53-A138V BP100-luciferase reporter, luminescence, 24 h; Potency, µM (series often up to 92.2 µM), for the others: at the top dose activity change, positive = activation, usual class: activators; 0.063% of 320,000 active; AID 504706; active = well fitted activation curve with a large enough effect; inconclusive = small, poorly fitted or top-dose-only effect; inactive = no such curve, though single readings can be large or run the other way; also: potency is read from the fitted curve at half-maximal effect; % of control where 0% means no effect; nearly all actives have a fitted effect of over 45% in size
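p53-null H1299 cells stably carrying temperature-sensitive p53-A138V and a BP100-luciferase reporter were pinned with compounds (4-point, 1:5 series) and held 24 hrs at 37 deg C. Luminescence was read 10 min after detection reagent.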
TRPV1 agonist = activates the human vanilloid receptor TRPV1; Q8NER1; TRPV1-expressing cells, Fluo-8 calcium influx, agonist mode; activation, % at 8.33 µM; 0.19% of 320,000 active; AID 540275; in the data active = activation above about 80%; inconclusive = between about 30% and that limit; also: 0% is about no effect
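Fluo-8 calcium influx in TRPV1-expressing cells, kinetic read (ex 480/em 520 nm). Compound added and read 3 min for agonist activity, followed by capsaicin at EC20 final and 2 min further read for enhancement.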
ClpP mod = qHTS Assay for Activators of ClpP | ATP-dependent Clp protease proteolytic subunit (Bacillus subtilis (strain 168)), P80244 | purified B. subtilis ClpP, FRET peptide cleavage, 20 min | Potency, µM (top dose mostly 57.5 µM), for the others: top-dose activity change, negative = active | 1.9% of 340,000 active | AID 651965, 2013; active = well fitted falling curve with a large enough effect; inconclusive = small, poorly fitted or top-dose-only effect; inactive = no such curve, though single readings can be large or run the other way; also: potency is read from the fitted curve at half-maximal effect; the source files actives as falling curves though it sought activators and does not explain the sign; nearly all actives have a fitted effect of over 65% in size
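Purified B. subtilis ClpP, 10 microg/mL final in Tris/HCl pH8 with KCl, BSA, glycerol and Tween-20, cleaved an Abz/nitrotyrosine-quenched decapeptide. Fluorescence (ex 320, em 430) was read at 0 and 20 min at room temperature. Delta was normalized to 5.8 microM ADEP and DMSO/no-enzyme controls.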
KCNH2 3.1 inh = inhibitors of human KCNH2 3.1 potassium channel isoform; U2OS KCNH2 3.1, thallium flux FluxOr; hits give low values; activity change, % (tested at about 1.8 µM); 0.95% of 340,000 active; AID 720553;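 active = maximum activity change below -70%; inconclusive = maximum activity change from -70% to -50%; inactive = maximum activity change above -50%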;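 also: thallium influx rate constant from kinetic fluorescence after stimulation buffer; % is scaled to controls: 0 for no effect and ±100 for the full control effect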
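U2OS cells transduced with KCNH2 3.1 mutant virus (1.77 x 10^8 /mL, 4 h), plated overnight at 37 C, loaded 45 min with FluxOr dye plus Red40 quencher. Thallium flux rate constant from kinetic reads after stimulation buffer, normalised to controls.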
hERG WT inh = KCNH2 (human, wildtype) channel inhibition; U2OS, BacMam KCNH2, thallium flux FluxOr; hits give low values; activity change, % at 1.84 µM; 0.37% of 340,000 active;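 active = maximum activity change below -70%; inconclusive = maximum activity change between -70% and -50%; inactive = maximum activity change above -50%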; also: % is scaled to controls: 0 for no effect and ±100 for the full control effect
Target sequence (Q12809 whole entry, looked up): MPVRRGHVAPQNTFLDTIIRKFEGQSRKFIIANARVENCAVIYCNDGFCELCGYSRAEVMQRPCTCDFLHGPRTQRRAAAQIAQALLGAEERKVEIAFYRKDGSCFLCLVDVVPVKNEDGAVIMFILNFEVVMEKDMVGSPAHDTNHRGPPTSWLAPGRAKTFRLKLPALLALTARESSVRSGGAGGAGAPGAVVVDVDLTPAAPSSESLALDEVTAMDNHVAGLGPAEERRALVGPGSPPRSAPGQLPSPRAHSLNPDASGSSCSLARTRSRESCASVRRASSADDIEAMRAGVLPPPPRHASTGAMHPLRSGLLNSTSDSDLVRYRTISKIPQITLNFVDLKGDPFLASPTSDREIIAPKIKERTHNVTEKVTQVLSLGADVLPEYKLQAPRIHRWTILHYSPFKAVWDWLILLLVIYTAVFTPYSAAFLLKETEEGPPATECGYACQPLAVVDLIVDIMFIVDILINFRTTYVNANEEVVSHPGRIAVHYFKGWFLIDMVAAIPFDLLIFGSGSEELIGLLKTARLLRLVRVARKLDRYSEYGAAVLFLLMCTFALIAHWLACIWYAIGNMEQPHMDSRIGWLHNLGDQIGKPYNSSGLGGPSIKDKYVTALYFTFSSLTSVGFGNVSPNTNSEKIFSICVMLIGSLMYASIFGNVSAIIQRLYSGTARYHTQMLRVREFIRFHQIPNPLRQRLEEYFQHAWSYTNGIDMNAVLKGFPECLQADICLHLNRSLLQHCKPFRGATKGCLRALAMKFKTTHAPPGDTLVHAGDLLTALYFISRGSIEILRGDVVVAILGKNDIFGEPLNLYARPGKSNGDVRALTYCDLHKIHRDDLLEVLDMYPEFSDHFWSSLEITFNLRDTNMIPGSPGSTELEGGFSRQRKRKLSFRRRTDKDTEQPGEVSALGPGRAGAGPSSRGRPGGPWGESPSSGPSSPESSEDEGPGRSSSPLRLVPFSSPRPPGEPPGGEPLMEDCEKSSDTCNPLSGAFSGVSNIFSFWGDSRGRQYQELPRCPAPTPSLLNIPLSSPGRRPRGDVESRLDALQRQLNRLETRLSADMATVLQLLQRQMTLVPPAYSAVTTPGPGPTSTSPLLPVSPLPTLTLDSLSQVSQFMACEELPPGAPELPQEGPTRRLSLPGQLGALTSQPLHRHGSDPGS
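U2OS cells were transduced with wild-type KCNH2 virus (2.03 x 10^8 / mL) for 4 h at room temperature, then cultured overnight at 37 C. Thallium flux was read with FluxOr dye. Rate constants were normalized to DMSO controls.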
TRPV1 PAM = potentiators of human vanilloid receptor 1 (TRPV1); Q8NER1; TRPV1-expressing cells, Fluo-8 calcium influx, capsaicin EC20 potentiation; potentiation, % at 8.33 µM; 0.02% of 320,000 active; in the data active = potentiation above about 80%; inconclusive = between about 30% and that limit; also: 0% is about no effect
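Fluo-8 calcium influx in TRPV1-expressing cells, kinetic read (ex 480/em 520 nm). Compound added and read 3 min for agonist activity, followed by capsaicin at EC20 final and 2 min further read for enhancement.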
Starred values were filed as active, the others as inactive; ? = inconclusive; / = not tested or not shown.

SMILES	p53 reactivator	TRPV1 agonist	ClpP mod	KCNH2 3.1 inh	hERG WT inh	TRPV1 PAM
CCOC(=O)N1CCN(C(=O)COc2ccc3c(c2)C(=O)CC(C)(C)O3)CC1	-4%	-5	4%	6	-8	16
COc1ccc(OC)c(/C=N/NC(=O)CC2C(=O)NN=C2C)c1 (configuration not stated)	-21%	-1	28µM*	-2	6	-4
Cc1ccc(-c2nnc(Nc3cccc(Cl)c3)c3ccccc23)cc1S(=O)(=O)NCC1CCCO1 (configuration not stated)	/	/	-22%	/	/	/
COc1ccc(/C=C/C(=O)Nc2cccnc2Cl)cc1	7%	85*	-9%	20	20	-22
Cc1ccc(OCCCC(=O)N2CCOCC2)cc1	2%	?	10µM*	3	4	-21
O=C(NCCc1ccccc1)/C(=C\c1ccc([N+](=O)[O-])cc1)NC(=O)c1ccc(Br)cc1	-8%	-2	-3%	-17	-8	1
CC(C)(C)c1cc(C(F)(F)F)c(C#N)c(=O)[nH]1	5%	-1	?	5	-11	5
CNc1oc(-c2ccco2)nc1C#N	-6%	-3	?	12	2	2
COc1ccc(-c2nc(CS(=O)(=O)CC(=O)NC3CCCCCC3)c(C)o2)cc1	3%	12	-10%	-4	-102*	-16
N#Cc1c(N)n(CCNC(=O)c2ccc(Cl)cc2)c2nc3ccccc3nc12	-1%	-3	3.2µM*	9	-2	-7
O=C(NCCCn1ccnc1)/C(=C/c1ccc(F)cc1)NC(=O)c1ccccc1	0%	2	/	-116*	-9	4
Oc1[nH]c2ccccc2c1N=Nc1ccccc1	28µM*	8	/	-26	-3	-12
CCOc1ccccc1CNC(=O)Cn1nc(N2CCN(c3ccccc3)CC2)ccc1=O	/	/	-2%	/	/	/
N#Cc1c(-c2ccccc2)cc(-c2ccc3c(c2)OCO3)[nH]c1=O	-5%	-2	18µM*	-1	12	0
CCCC(=O)N(c1ccc2oc(-c3ccccc3)c(C(=O)OCC)c2c1)S(=O)(=O)c1ccc(C)cc1	/	/	4%	/	/	/
CCCCCCCCCCCCCCCC(C)C1=NCCN1 (configuration not stated)	/	/	-7%	/	/	/
CCN1CCN(c2ccc(S(=O)(=O)N3CCCCC3)cc2NC(=O)/C=C/c2ccc(OC(F)F)cc2)CC1	27%	10	-6%	-80*	-90*	-7
CC(Nc1oc(-c2ccc(COc3ccccc3)o2)nc1C#N)c1ccccc1 (configuration not stated)	/	/	4%	/	/	/
COc1cccc(/C=N/Nc2nc3ccccc3n3cnnc23)c1O	32µM*	17	0%	-14	3	1
O=C(Cn1c(=O)[nH]c2ccccc2c1=O)N1CCN(c2cccc(Cl)c2)CC1	25%	16	32µM*	13	1	-4
COc1ccc(/C=C2\SC(N3CCCCC3)=NC2=O)cc1	?	-2	-3%	9	-12	0
CCOC(=O)c1noc2ncnc(Nc3ccc(F)cc3F)c12	/	/	1%	/	/	/
c1ccc(N=c2nc(-c3ccccc3)n(-c3ccccc3)s2)cc1	/	/	2%	/	/	/
NC(=O)C1CCN(CC(=O)Nc2ccccc2Sc2ccc(Cl)cc2)CC1	-21%	?	1%	-1	5	0
Cc1cccc(CN2CCN(C(=O)c3cccc4ccccc34)CC2)c1	-1%	21	32µM*	-3	-26	-1
SMILES	p53 reactivator	TRPV1 agonist	ClpP mod	KCNH2 3.1 inh	hERG WT inh	TRPV1 PAM
CCCCc1ncc(CN2CCC(n3nccc3NC(=O)c3ccccc3OC)CC2)[nH]1	5%	1	-1%	-79*	-42	1
CCOC(=O)c1ccc(NC(=O)N2CCN(CCc3ccccc3)CC2)cc1	?	?	-3%	-2	-18	-20
CC(C)(C)c1csc(NC(=O)CCc2ccccc2)n1	32µM*	4	1%	-5	0	1
Cc1ccc(N2C(=O)CS(=O)(=O)C23C(=O)N(Cc2ccccc2F)c2ccccc23)cc1Cl (configuration not stated)	/	/	-1%	/	/	/
Cc1ccc(CNC(=O)CN2C(=O)CSc3ccc(S(=O)(=O)N4CCCC4)cc32)cc1	/	/	0%	/	/	/
COc1ccc(CCC(=O)NO)cc1	/	/	1%	/	/	/
